# HT1080 IDH1KD tx: qHTS for induction of synthetic lethality in tumor cells producing 2HG: qHTS for the HT-1080-IDH1KD cell line. HT-1080 IDH1 knockdown viability, ATP luminescence, 48 h. Potency, µM (series often up to 46.1 µM), without a hit: at the top dose activity, negative = toxicity, actives largely listed as cytotoxic. 360,000 tested, 2% active;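 also: 0% = DMSO wells and -100% = cell-free medium wells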
#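 After a 2 h attachment period, IDH1KD HT-1080 cells took pin-transferred compound for 48 h at 37 °C; ATP-based luminescence after 10 min room-temperature reagent incubation reported viability.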
# KB-V1 MDR tox: qHTS assay for MDR1-selective chemotherapeutics: Primary screen using the drug-selected MDR subline cells KB-V1; KB-V1 MDR cells viability, CellTiter-Glo, 72 h; 400,000 tested, 3.4% active; Potency, µM (top dose mostly 46.1 µM), actives largely listed as cytotoxic; also: % is scaled to controls: 0 for no effect and ±100 for the full control effect; nearly all actives have a fitted effect of over 60% in size
#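 In this primary screen, KB-V1 cells overexpressing P-gp are incubated with library compounds (lowest to highest concentration) for 72 h at 37 degrees C before a luminescent ATP viability read.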
# SW480 rereplic: A quantitative high throughput screen for small molecules that induce DNA re-replication in SW480 colon adenocarcinoma cells | SW480 DNA re-replication, Hoechst DNA content imaging, 48 h | Potency, µM (doses to about 46.1 µM), inactives show at the top dose re-replication activation, usual class: activators | 340,000 tested, 1.8% active; also: % of control where 0% means no effect; nearly all actives have a fitted effect of over 55% in size
#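 Treated cells incubate 48 hr (37 C, 5% CO2), are stained 40 min with Hoechst, and nuclear fluorescence is enumerated; a rise in nuclei with high DNA signal marks re-replication.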
# KB-3-1 cytotox: qHTS assay for MDR1-selective chemotherapeutics: Primary screen using the parental adenocarcinoma cell KB-3-1; KB-3-1 viability, CellTiter-Glo ATP luminescence, 72 h; Potency, µM (titrated, usually from 46.1 µM), most hits filed as cytotoxic; 400,000 tested, 1.4% active; also: % is scaled to controls: 0 for no effect and ±100 for the full control effect; nearly all actives have a fitted effect of over 60% in size
#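 Viability of parental KB-3-1 cells, measured by CellTiter-Glo luminescence, followed a 72 h incubation at 37 °C with pinned compounds in phenol-red-free DMEM containing 10% FBS.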
# MCF10A rerep: A quantitative high throughput screen for small molecules that induce DNA re-replication in MCF 10a normal breast cells. MCF 10A DNA re-replication, Hoechst nuclear intensity, 48 h. Potency, µM (top dose mostly 46.1 µM), for inactives: at the top dose activity, positive = re-replication, most hits filed as activators. 350,000 tested, 2.9% active. AID 624296, 2012; also: % of control where 0% means no effect; nearly all actives have a fitted effect of over 50% in size
# HT1080-NT tox: qHTS for induction of synthetic lethality in tumor cells producing 2HG: qHTS for the HT-1080-NT fibrosarcoma cell line. HT-1080-NT fibrosarcoma viability, CellTiter-Glo ATP luminescence, 48 h. Potency, µM (titrated, usually from 46.1 µM), for inactives: at the top dose activity, negative = less viability, most hits filed as cytotoxic. 360,000 tested, 1.6% active;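 also: NT is the 2HG producing partner of a matched IDH1 knockdown line; 0% = DMSO-treated cells and -100% = media-only wells without cells; nearly all actives have a fitted effect of over 55% in size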
#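 HT-1080-NT fibrosarcoma cells (2HG-overproducing), 750 cells/well in RPMI with 5% FBS, dosed after 2 h and incubated 48 h at 37C. CellTiter-Glo luminescence normalized to DMSO and no-cell wells; concentration-response curves fitted and classed.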
# An asterisk follows results filed as active; i = inactive; ? = inconclusive; . = not tested or not shown; [ ] = another dose, or the depositor's remark. This is a sample that favours compounds with a hit; in the whole collection about 8% have one here. Calls follow the shape of the dose curve; as a rule, active = well fitted curve in the direction sought with a large enough effect; inconclusive = small, poorly fitted or top-dose-only effect, or another doubt; inactive = no such curve, though single readings can be large; an effect the other way counts as inactive or inconclusive. Potency is read from the fitted curve at half-maximal effect.
SMILES,HT1080 IDH1KD tx,KB-V1 MDR tox,SW480 rereplic,KB-3-1 cytotox,MCF10A rerep,HT1080-NT tox
CC(=O)c1ccc(NC(=O)C2CCN(S(=O)(=O)c3ccc4c(c3)CCCN4C(=O)C3CCC3)CC2)cc1,.,i,.,i,.,.
COc1ccc(S(=O)(=O)N2CCCCC2)cc1NC(=O)CN(Cc1ccco1)Cc1ccco1,-8.4%,?,-5.6%,i,20.6µM*,-16.4%
CC1CC/C(=C\c2ccc3c(c2)OCO3)C(=O)/C1=C/c1ccc2c(c1)OCO2 (centres undefined),?,i,?,25.9µM*,7.31µM*,?
Cc1ccc(-c2csc(NC(=O)CSc3nc4ccccc4c(=O)n3CCCN(C)C)n2)cc1,23.1µM*,?,?,?,?,?
Nc1c(C(=O)Nc2ccc3c(c2)OCCO3)nnn1Cc1cccc(Br)c1,13µM*,14.6µM*,?,i,?,-27.7%
CCOC(=O)c1c(C)[nH]c(C(=O)COC(=O)COc2ccc(OC)cc2)c1C,1.8%,18.4µM*,-4.2%,i,-1.5%,-6.3%
CCn1c(=O)n(-c2ccc(F)c(Cl)c2)c(=O)c2c3c(sc21)CN(C(C)=O)CC3,.,i,.,i,.,.
Cc1nc(NC(=S)NC(=O)c2ccccc2)sc1C(=O)N(C)C,1.7%,i,-0.8%,i,-4.5%,-2.3%
Cc1ccc(S(=O)(=O)N2CCN(c3nc(Nc4ccccc4O)nc4ccccc34)CC2)cc1,18.2%,.,.,.,.,18.6%
Cc1cc(C)c(S(=O)(=O)c2ccccc2C)c(Oc2ccccc2)n1,-1.8%,20.6µM*,-4.4%,?,8.9%,1.9%
COc1ccccc1COCC(O)CN(Cc1ccco1)Cc1ccccc1O (centres undefined),-19.2%,7.31µM*,8.2%,i,13.5%,0.0%
COc1ccc(/C=N/NC(=O)c2ccoc2C)cc1COc1c(C)cccc1C,5.17µM*,?,?,?,7.08µM*,4.61µM*
CC(C)(C)C(=O)/C(=C/c1ccncc1)n1cncn1,7.31µM*,?,?,6.51µM*,?,7.31µM*
Cc1nn(-c2ccccn2)c2c1-c1nc(N3CCOCC3)ncc1CC2,1.5%,18.4µM*,-7.1%,?,8.5%,-2.6%
COc1ccc(-n2c(=O)c3ccc(C(=O)NCc4ccc(C)cc4)cc3n(CC(=O)Nc3ccc(C)cc3)c2=O)cc1,.,i,.,i,.,.
COCCN1Cc2cccc(C(=O)NCc3ccc4c(c3)OCO4)c2C1=O,14.1%,4.11µM*,4.0%,i,-6.1%,2.9%
CC(=O)Oc1ccc(C2C3=C(CC(C)(C)CC3=O)Nc3cc4c(cc32)OCCO4)cc1 (centres undefined),-0.3%,i,2.4%,i,-3.6%,-1.7%
CCOc1ccc(-n2c(=O)c3c4c(sc3n(Cc3cccc(Cl)c3)c2=O)CCCC4)cc1,.,?,.,i,.,.
C=CCNC(=O)/C(C#N)=C/c1ccccc1[N+](=O)[O-],1.4%,i,?,i,0.0%,-1.7%
Oc1ccc(N=Nc2ccc3c(c2)OCCO3)c(O)c1,?,i,-7.6%,i,-2.1%,-15.7%
CCC(=O)NC(c1ccc(Cl)cc1Cl)c1ccc2cccnc2c1O (centres undefined),?,i,0.517µM*,?,?,14.6µM*
CC(=O)NCCNC(=O)C1Cc2c(-c3cccc(NC(C)=O)c3)ccnc2O1 (centres undefined),27.0%,i,.,i,.,?
COc1ccccc1S(=O)(=O)Cc1ccc(C(=O)N2CCN(c3cccc(Cl)c3)CC2)o1,20.6µM*,16.4µM*,?,6.51µM*,14.6µM*,?
O=P(Cc1ccccc1)(Cc1ccccc1)c1ccccc1,-6.9%,18.4µM*,-3.0%,i,-1.0%,0.8%
O=C(CC(C(=O)O)n1ccnc1)c1ccc(Cl)cc1 (centres undefined),.,i,.,i,.,.
SMILES,HT1080 IDH1KD tx,KB-V1 MDR tox,SW480 rereplic,KB-3-1 cytotox,MCF10A rerep,HT1080-NT tox
CCNC(=O)OCCC12CC3CC(CC(C3)C1)C2,12.0%,i,-2.3%,i,-5.6%,9.8%
COc1ccc(S(=O)(=O)NCCc2sc(-c3cccnc3)nc2C)cc1,.,?,.,i,.,.
O=C1/C(=C\c2ccccn2)SC(=S)N1Nc1ncc(C(F)(F)F)cc1Cl,-0.3%,i,-4.3%,?,2.1%,-0.4%
Cc1ccc(N=c2ssnc2Cl)cc1,?,i,?,?,?,?
CNc1oc(-c2ccc(C)cc2)nc1P(=O)(c1ccccc1)c1ccccc1,?,i,6.3%,i,18.4µM*,?
O=C(Nc1ccc(Cl)cn1)c1ccccc1F,-26.7%,?,11.6µM*,23.1µM*,13µM*,?
CC(=O)Nc1ccccc1-c1nc2ccccc2n(CC(=O)c2ccc(C)c(C)c2)c1=O,.,i,.,i,.,.
CCOc1ccc(N=C2SC(C(=O)Nc3ccccc3C#N)C(N)=C2C(=O)Nc2ccc(Cl)cc2)cc1 (centres undefined),8.5%,i,-1.7%,i,?,10.2%
CCOC(=O)c1c(S(=O)(=O)NCC(=O)Nc2ccc(F)cc2C)c(C)n(C)c1C,.,i,.,i,.,.
COc1cc(/C=C/c2cc[n+](C)cc2)ccc1OCC(=O)Nc1ccc(Cl)c(Cl)c1,23.1µM*,i,?,?,?,?
Nc1c(C(=O)N2CCOCC2)sc2nc(N3CCOCC3)c3c(c12)CCCC3,-1.0%,i,-10.9%,i,15.1%,8.6%
Cc1nn(-c2ccccc2)c(C)c1/C=N/NC(=O)c1cc(-c2ccc(Br)s2)[nH]n1,?,?,14.6µM*,?,4.11µM*,?
COc1ccc(C)cc1N=Nc1ccc(O)c2ncccc12,?,i,?,i,17.5%,?
COc1cc(C2NC(=O)NC(c3ccccc3)=C2C(C)=O)c(Cl)cc1OCC(=O)O (centres undefined),15.3%,i,4.11µM*,?,7.2%,17.3%
Nc1nc(N)c(N=O)c(OCC2CCCCC2)n1,18.4µM*,?,10.6%,i,?,?
c1ccc(CN2CCN(C(c3ccccc3)c3ccccc3)CC2)cc1,?,?,7.7%,i,20.6µM*,-13.8%
O=c1c(-c2nc3ccccc3s2)cccn1Cc1ccccc1,-13.0%,?,11.6µM*,i,5.17µM*,2.5%
